Results reported in the supplement of paper PMC7411054.
Where a name gives a salt, the structure may show the parent alone.

Experiments:
Conditions in all cases: treatment time: 24 h
A549-ACTB-RAB5A [1] = assay: lowest phenotypically active concentration; higher = less potent
Procedure, shortened: (§1)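 Live-cell features were measured per well and normalised to solvent control wells after fifteen gene-edited A549, HepG2 and WPMY1 reporter lines had been treated for 24 h at 0.3, 1, 3 or 9 µM in four wells each. A condition was deviating when ≥3 of 4 wells sat beyond the 95th percentile of control Euclidean distances. It was reproducible when the median replicate Pearson correlation exceeded the 95th percentile of non-replicates. Phenotypic activity demanded both.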

A549-CANX-COX4 [2] = assay: as above
Procedure, shortened: as §1

A549-GM130-SQSTM1 [3] = assay: as above
Procedure, shortened: as §1

A549-TUBA1B-RELA [4] = assay: as above
Procedure, shortened: as §1

HepG2-TUBA1B-RELA [5] = assay: as above
Procedure, shortened: as §1

A549-ACTB-RAB5A [6] = assay: phenotypically active (imaging signature differs from DMSO and reproducible) at any of 0.3-9 uM (binary (1 = active, 0 = inactive)); higher = active
Procedure, shortened: as §1

A549-CANX-COX4 [7] = assay: as above
Procedure, shortened: as §1

A549-GM130-SQSTM1 [8] = assay: as above
Procedure, shortened: as §1

A549-TP53BP1-CLTA = assay: as above
Procedure, shortened: as §1

A549-TUBA1B-RELA [9] = assay: as above
Procedure, shortened: as §1

HepG2-ACTB-RAB5A = assay: as above
Procedure, shortened: as §1

HepG2-CANX-COX4 = assay: as above
Procedure, shortened: as §1

HepG2-GM130-SQSTM1 = assay: as above
Procedure, shortened: as §1

HepG2-TP53BP1-CLTA = assay: as above
Procedure, shortened: as §1

HepG2-TUBA1B-RELA [10] = assay: as above
Procedure, shortened: as §1

WPMY1-ACTB-RAB5A = assay: as above
Procedure, shortened: as §1

WPMY1-CANX-COX4 = assay: as above
Procedure, shortened: as §1

WPMY1-GM130-SQSTM1 = assay: as above
Procedure, shortened: as §1

WPMY1-TP53BP1-CLTA = assay: as above
Procedure, shortened: as §1

WPMY1-TUBA1B-RELA = assay: as above
Procedure, shortened: as §1

| SMILES | lowest phenotypically active concentration (A549-ACTB-RAB5A [1]) | lowest phenotypically active concentration (A549-CANX-COX4 [2]) | lowest phenotypically active concentration (A549-GM130-SQSTM1 [3]) | lowest phenotypically active concentration (A549-TUBA1B-RELA [4]) | lowest phenotypically active concentration (HepG2-TUBA1B-RELA [5]) | phenotypically active (A549-ACTB-RAB5A [6]) | phenotypically active (A549-CANX-COX4 [7]) | phenotypically active (A549-GM130-SQSTM1 [8]) | phenotypically active (A549-TP53BP1-CLTA) | phenotypically active (A549-TUBA1B-RELA [9]) | phenotypically active (HepG2-ACTB-RAB5A) | phenotypically active (HepG2-CANX-COX4) | phenotypically active (HepG2-GM130-SQSTM1) | phenotypically active (HepG2-TP53BP1-CLTA) | phenotypically active (HepG2-TUBA1B-RELA [10]) | phenotypically active (WPMY1-ACTB-RAB5A) | phenotypically active (WPMY1-CANX-COX4) | phenotypically active (WPMY1-GM130-SQSTM1) | phenotypically active (WPMY1-TP53BP1-CLTA) | phenotypically active (WPMY1-TUBA1B-RELA) |
| --- | --- | --- | --- | --- | --- | --- | --- | --- | --- | --- | --- | --- | --- | --- | --- | --- | --- | --- | --- | --- |
| N=C(N)c1ccc(OCCCCCOc2ccc(C(=N)N)cc2)cc1 [pentamidine] | 1 µM | ≤ 0.3 µM | 1 µM | 1 µM | 9 µM | 1 (active) | 1 (active) | 1 (active) | 1 (active) | 1 (active) | 1 (active) | 1 (active) | 0 (inactive) | 1 (active) | 1 (active) | 0 (inactive) | 0 (inactive) | 1 (active) | 0 (inactive) | 0 (inactive) |
| N#CC[C@@H](C1CCCC1)n1cc(-c2ncnc3[nH]ccc23)cn1 [ruxolitinib-(S)] | 3 µM | 9 µM | 9 µM | 9 µM | 9 µM | 1 (active) | 1 (active) | 1 (active) | 1 (active) | 1 (active) | 0 (inactive) | 1 (active) | 1 (active) | 1 (active) | 1 (active) | 1 (active) | 1 (active) | 0 (inactive) | 0 (inactive) | 1 (active) |
| Cc1ccc(Nc2nccc(N(C)c3ccc4c(C)n(C)nc4c3)n2)cc1S(N)(=O)=O [pazopanib] | 1 µM | 3 µM | 3 µM | 3 µM |  | 1 (active) | 1 (active) | 1 (active) | 1 (active) | 1 (active) | 0 (inactive) | 1 (active) | 1 (active) | 1 (active) | 0 (inactive) | 1 (active) | 1 (active) | 0 (inactive) | 0 (inactive) | 1 (active) |
| CN1CCN(C(=O)CN[C@H]2C[C@@H]2c2ccc(OCc3ccccc3)cc2)CC1 [RN 1 dihydrochloride] | 3 µM | 9 µM | 9 µM | 3 µM | 3 µM | 1 (active) | 1 (active) | 1 (active) | 1 (active) | 1 (active) | 1 (active) | 0 (inactive) | 1 (active) | 1 (active) | 1 (active) | 1 (active) | 1 (active) | 1 (active) | 1 (active) | 1 (active) |
| O=C(NOC[C@H](O)CO)c1ccc(F)c(F)c1Nc1ccc(I)cc1F | ≤ 0.3 µM | 1 µM | ≤ 0.3 µM | 1 µM | ≤ 0.3 µM | 1 (active) | 1 (active) | 1 (active) | 1 (active) | 1 (active) | 1 (active) | 1 (active) | 1 (active) | 1 (active) | 1 (active) | 1 (active) | 0 (inactive) | 1 (active) | 1 (active) | 0 (inactive) |
| CC(C)CNc1nc(-c2cccc3ncccc23)cn2c(-c3ccc(C(=O)NC4CC4)cc3)cnc12 | ≤ 0.3 µM | 1 µM | ≤ 0.3 µM | ≤ 0.3 µM | 1 µM | 1 (active) | 1 (active) | 1 (active) | 1 (active) | 1 (active) | 1 (active) | 1 (active) | 1 (active) | 1 (active) | 1 (active) | 1 (active) | 0 (inactive) | 1 (active) | 1 (active) | 0 (inactive) |
| CNC(=O)c1cc(Oc2ccc(NC(=O)Nc3ccc(Cl)c(C(F)(F)F)c3)cc2)ccn1 [sorafenib] | 3 µM | 9 µM | 9 µM | 9 µM | 3 µM | 1 (active) | 1 (active) | 1 (active) | 1 (active) | 1 (active) | 1 (active) | 1 (active) | 1 (active) | 1 (active) | 1 (active) | 1 (active) | 1 (active) | 1 (active) | 0 (inactive) | 1 (active) |
| CCN(CCO)CCCOc1ccc2c(Nc3cc(CC(=O)Nc4cccc(F)c4)n[nH]3)ncnc2c1 [barasertib-HQPA] | ≤ 0.3 µM | ≤ 0.3 µM | ≤ 0.3 µM | ≤ 0.3 µM | ≤ 0.3 µM | 1 (active) | 1 (active) | 1 (active) | 1 (active) | 1 (active) | 1 (active) | 1 (active) | 1 (active) | 1 (active) | 1 (active) | 1 (active) | 1 (active) | 1 (active) | 1 (active) | 1 (active) |
| CCN(CC)CCNc1ccc(CO)c2sc3ccccc3c(=O)c12 [hycanthone] | 9 µM | 9 µM | 9 µM | 9 µM | 9 µM | 1 (active) | 1 (active) | 1 (active) | 1 (active) | 1 (active) | 1 (active) | 0 (inactive) | 1 (active) | 1 (active) | 1 (active) | 1 (active) | 1 (active) | 1 (active) | 1 (active) | 1 (active) |
| CC[C@H](CO)Nc1nc(NCc2ccccc2)c2ncn(C(C)C)c2n1 [Roscovitine] | ≤ 0.3 µM | 9 µM | ≤ 0.3 µM | ≤ 0.3 µM | 3 µM | 1 (active) | 1 (active) | 1 (active) | 1 (active) | 1 (active) | 1 (active) | 1 (active) | 1 (active) | 1 (active) | 1 (active) | 1 (active) | 1 (active) | 0 (inactive) | 1 (active) | 1 (active) |
| S=C(S)N1CCCC1 [Pyrrolidinedithiocarbamate ammonium] | 3 µM | 3 µM | 3 µM | 3 µM | 9 µM | 1 (active) | 1 (active) | 1 (active) | 1 (active) | 1 (active) | 1 (active) | 1 (active) | 1 (active) | 1 (active) | 1 (active) | 0 (inactive) | 0 (inactive) | 1 (active) | 0 (inactive) | 0 (inactive) |
| O=C(Nc1cccnc1)N1CCC(Cc2cccc(Oc3ccc(C(F)(F)F)cn3)c2)CC1 | 9 µM | 9 µM | 3 µM | 9 µM | 9 µM | 1 (active) | 1 (active) | 1 (active) | 1 (active) | 1 (active) | 1 (active) | 0 (inactive) | 0 (inactive) | 1 (active) | 1 (active) | 0 (inactive) | 0 (inactive) | 1 (active) | 0 (inactive) | 0 (inactive) |
| CN1CCCC(n2nc(Cc3ccc(Cl)cc3)c3ccccc3c2=O)CC1 (centres undefined) [azelastine] | 3 µM | 9 µM | 9 µM | 3 µM | 9 µM | 1 (active) | 1 (active) | 1 (active) | 1 (active) | 1 (active) | 1 (active) | 0 (inactive) | 1 (active) | 1 (active) | 1 (active) | 1 (active) | 1 (active) | 1 (active) | 1 (active) | 1 (active) |
| CCc1cc(-c2n[nH]c(C)c2-c2ccc3c(c2)OCCO3)c(O)cc1O | 3 µM | 3 µM | 3 µM | 3 µM | 9 µM | 1 (active) | 1 (active) | 1 (active) | 1 (active) | 1 (active) | 1 (active) | 1 (active) | 1 (active) | 1 (active) | 1 (active) | 1 (active) | 1 (active) | 1 (active) | 1 (active) | 1 (active) |
| CC(C)(C)c1nc(-c2cccc(NS(=O)(=O)c3c(F)cccc3F)c2F)c(-c2ccnc(N)n2)s1 [dabrafenib] | ≤ 0.3 µM | 1 µM | ≤ 0.3 µM | ≤ 0.3 µM | ≤ 0.3 µM | 1 (active) | 1 (active) | 1 (active) | 1 (active) | 1 (active) | 1 (active) | 1 (active) | 1 (active) | 1 (active) | 1 (active) | 1 (active) | 1 (active) | 0 (inactive) | 0 (inactive) | 1 (active) |
| O=C(Nc1c[nH]nc1-c1nc2cc(CN3CCOCC3)ccc2[nH]1)NC1CC1 | ≤ 0.3 µM | ≤ 0.3 µM | ≤ 0.3 µM | ≤ 0.3 µM | ≤ 0.3 µM | 1 (active) | 1 (active) | 1 (active) | 1 (active) | 1 (active) | 1 (active) | 1 (active) | 1 (active) | 1 (active) | 1 (active) | 1 (active) | 1 (active) | 1 (active) | 1 (active) | 1 (active) |
